DT40 TDP1 CPT = qHTS for Inhibitors of human tyrosyl-DNA phosphodiesterase 1 (TDP1): qHTS in cells in presence of CPT; chicken DT40 Tdp1-/-;hTDP1 cells + 20 nM CPT, ATP luminescence, 48 h; Potency, µM (series often up to 46.2 µM), for the others: at the highest dose activity change, negative = growth inhibition, most hits filed as inhibitors; 420,000 tested, 12% active; AID 686979, 2013; also: potency is read from the fitted curve at half-maximal effect; % is scaled to controls: 0 for no effect and ±100 for the full control effect; nearly all actives have a fitted effect of over 55% in size
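Chicken DT40 Tdp1-/- cells complemented with human TDP1, 400 cells/well, exposed to compounds plus 20 nM camptothecin for at least 48 h at 37 C; viability read as ATP content by CellTiter-Glo luminescence.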
miR-21 reporter = qHTS Assay for Modulators of miRNAs and/orActivators of miR-21; Potency, µM (highest dose often 38.3 µM), without a hit: at the highest dose activity change, positive = activation, most hits filed as activators; HeLa miR-21 FLuc reporter, luciferase, 48 h; AID 2288, 2010; 340,000 tested, under 10 active;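 also: % of control where 0% means no effect; miR-21 action dims this reporter so a rising signal means less miR-21 action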
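HeLa miR-21-FLuc reporter line, endogenous miR-21; 2000 cells/well in DMEM/10% FBS; compound titration up to ~40uM final, 48 h, 37 degree Celsius; luciferase detection reagent, 15 min lysis, CCD luminescence.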
uPA generation = qHTS for Inhibitors of Cell Surface uPA Generation; Potency, µM (doses to about 38.3 µM), for inactives: at the top dose activity change, negative = inhibition, actives largely listed as inhibitors; AID 540303, 2011; 330,000 tested, 0.31% active; cell surface uPA generation assay, qHTS; active = well fitted inhibition curve with a large enough effect; inconclusive = small, poorly fitted or top-dose-only effect; inactive = no such curve, though single readings can be large or run the other way; tested in mouse RAW 264.7 cells; also: potency is read from the fitted curve at half-maximal effect; % is scaled to controls: 0 for no effect and ±100 for the full control effect; nearly all actives have a fitted effect of over 55% in size
TDP1 cell noCPT = qHTS for Inhibitors of human tyrosyl-DNA phosphodiesterase 1 (TDP1): qHTS in cells in absence of CPT | 420,000 tested, 15% active | DT40 Tdp1-/- hTDP1 cells, no CPT, ATP luminescence, 48 h | AID 686978, 2013 | Potency, µM (titrated, usually from 46.2 µM), for inactives: top-dose activity change, negative = growth inhibition, hits mostly inhibitors; also: potency is read from the fitted curve at half-maximal effect; % is scaled to controls: 0 for no effect and ±100 for the full control effect; nearly all actives have a fitted effect of over 55% in size
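A cellular qHTS used chicken DT40 cells lacking endogenous Tdp1 but carrying stably transfected human TDP1. Compounds were applied without camptothecin, and cell growth kinetics were judged by ATP-dependent luminescence after ≥48 hr.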
TDP1 block = qHTS Assay for Inhibitors of Tyrosyl-DNA Phosphodiesterase (TDP1); Tyrosyl-DNA phosphodiesterase 1 (Homo sapiens), Q9NUW8; recombinant TDP1, AlphaScreen DNA substrate cleavage; Potency, µM (series often up to 130 µM), inactives show at the top dose activity change, negative = inhibition, usual class: inhibitors; 350,000 tested, 0.28% active; AID 485290, 2010; also: potency is read from the fitted curve at half-maximal effect; % is scaled to controls: 0 for no effect and ±100 for the full control effect; nearly all actives have a fitted effect of over 40% in size
Target sequence (Q9NUW8 whole entry, looked up): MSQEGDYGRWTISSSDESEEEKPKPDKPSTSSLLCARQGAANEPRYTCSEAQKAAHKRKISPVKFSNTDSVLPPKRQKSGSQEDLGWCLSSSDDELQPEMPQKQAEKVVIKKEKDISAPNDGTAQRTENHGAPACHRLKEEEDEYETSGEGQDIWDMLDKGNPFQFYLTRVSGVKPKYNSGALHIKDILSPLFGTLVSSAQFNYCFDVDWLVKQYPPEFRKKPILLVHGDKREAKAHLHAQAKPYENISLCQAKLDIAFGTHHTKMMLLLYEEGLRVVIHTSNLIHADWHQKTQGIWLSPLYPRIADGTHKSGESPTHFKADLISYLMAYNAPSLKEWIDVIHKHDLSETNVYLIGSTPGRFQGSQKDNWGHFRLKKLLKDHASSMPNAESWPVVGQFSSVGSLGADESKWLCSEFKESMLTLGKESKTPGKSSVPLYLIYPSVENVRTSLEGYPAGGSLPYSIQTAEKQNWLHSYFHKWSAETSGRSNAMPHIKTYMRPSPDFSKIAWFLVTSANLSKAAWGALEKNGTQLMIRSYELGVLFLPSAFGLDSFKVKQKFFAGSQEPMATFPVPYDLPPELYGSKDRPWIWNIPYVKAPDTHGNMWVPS
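Tdp1 1 nM final; 15 min RT w/ cpd; substrate 15 nM, 5 min; beads 10 ug/ml, 10 min; AlphaScreen read. Neg ctrl: no enzyme.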
Starred values were filed as active, the others as inactive; ? = inconclusive; / = no result shown; [ ] = dose if it differs, or a comment. Only some compounds are listed: those with a hit (about 16% of all), similar ones and a draw of the others. Unless noted, calls follow the shape of the dose curve; as a rule, active = well fitted curve in the direction sought with a large enough effect; inconclusive = small, poorly fitted or top-dose-only effect, or another doubt; inactive = no such curve, though single readings can be large; an effect the other way counts as inactive or inconclusive.

SMILES	DT40 TDP1 CPT	miR-21 reporter	uPA generation	TDP1 cell noCPT	TDP1 block
CC(C)N1CN(c2ccccc2)C(=S)N(c2ccccc2)C1	?	1.1%	-1.2%	23.1µM*	4.1%
COC1CCCN(C(=O)c2ccc3oc(Cc4ccc(Cl)cc4)nc3c2)C1 (stereo not given)	-17.4%	-9.0%	3.4%	?	4.2%
Cc1ccc2c(c1)N(C(=O)CCC(=O)NCc1cccc(F)c1)CCO2	0.4%	0.2%	5.1%	12.8%	/
CCOc1cc2[nH]c(=O)n(CCCC(=O)N3CCN(c4ccc(OC)cc4)CC3)c(=O)c2cc1OCC	?	2.0%	/	20.6µM*	-2.5%
CN1CCN(C(=O)c2ccc3c(=O)n(Cc4ccc5c(c4)OCO5)c(=S)[nH]c3c2)CC1	22.4µM*	/	/	12.6µM*	/
COc1ccccc1-c1nc(-c2ccccn2)no1	13µM*	?	1.41µM*	13µM*	-1.0%
Cc1ccccc1Nc1n[nH]c(C)c1[N+](=O)[O-]	2.7%	-18.6%	4.1%	1.3%	2.3%
COc1cc(OC)cc(C(=O)N(Cc2ccco2)Cc2cccs2)c1	?	/	/	?	3.1%
COc1ccc(N2CCN(C(=O)CCn3c(=O)[nH]c4cc(OC)c(OC)cc4c3=O)CC2)cc1	-1.2%	0.4%	/	-10.2%	0.0%
CC(C)(C)[C@H]1COC(=O)[C@@H](Cc2ccc(F)cc2)CC/C=C/C[C@@H](CC(=O)N[C@H](CO)Cc2ccccc2)C(=O)N1	8.2µM*	/	0.3%	18.4µM*	1.0%
Cc1nn(Cc2c(F)c(F)c(F)c(F)c2F)c(C)c1NC(=O)c1nn(C)cc1Br	?	0.5%	3.7%	-16.5%	1.3%
Nc1nc(O)c2ncn([C@H]3CC[C@@H](CO)O3)c2n1	?	/	/	?	4.5%
CC(=O)Nc1ccccc1-c1nc2cc(C#N)c(C#N)cc2[nH]c1=O	20.6µM*	-22.9%	-13.6%	20.6µM*	/
COc1ccc(-n2c(C)cc(C(=O)COC(=O)c3ccc(O)cc3O)c2C)cc1	8.2µM*	/	?	5.17µM*	6.2%
CCCCCCCCN1C(=O)[C@H](CC(=O)N2CCN(C(=O)C3CC3)CC2)C[C@@]2(C(=O)OCC)CCCC=C12	23.1µM*	/	/	23.1µM*	/
Cc1ccc(CN(CC2CCCO2)C(=O)CN2C(=O)C(C(C)C)Oc3ccccc32)o1 (stereo not given)	25.9µM*	4.8%	/	?	6.0%
COCCCNc1ccn2nc(-c3ccc(OCCN4CCOCC4)cc3)cc2n1	?	/	/	11.6µM*	/
COc1ccc(Nc2ncc(C(=O)N3CCN(c4cccc(Cl)c4)CC3)c3ccccc23)cc1	14.6µM*	?	/	4.61µM*	8.8%
COc1ccc(CNC(=O)COc2cc3c(c4oc(=O)cc(C)c24)CCC(C)(C)O3)cc1	?	-5.5%	3.5%	?	/
Cc1ccccc1CS(=O)(=O)Cc1ccc(C(=O)NCC2CCCO2)o1 (stereo not given)	-5.9%	0.6%	2.1%	?	-2.0%
O=C(CCCCCl)Nc1c2c(nc3ccccc13)CCC2	-25.5%	-4.9%	4.5%	-1.0%	/
Fc1ccc(-c2nc3c4ccccc4ccn3c2Cc2ccsc2)cc1	14.6µM*	/	/	14.6µM*	/
COc1ccc(N(CC(=O)N2CCN(Cc3ccccc3)CC2)S(C)(=O)=O)cc1	15.4%	-0.1%	12.9%	-0.8%	2.6%
CCCC(=O)Nc1ccc(-c2csc(-c3cccnc3)n2)cc1	?	-21.1%	-6.9%	16.4µM*	2.9%
CCc1nc2c(OCc3cc(Cl)cc(Cl)c3)cccn2c1N(C)C(=O)CC(C)C	25.9µM*	/	/	?	/
SMILES	DT40 TDP1 CPT	miR-21 reporter	uPA generation	TDP1 cell noCPT	TDP1 block
Cc1cc([N+](C)(C)C)cc(C)c1/C=C/c1ccnc2ccccc12	3.55µM*	/	/	3.16µM*	/
COc1cc(S(=O)(=O)N2CCOCC2)cc(C(=O)c2nccn2C)c1OC	-2.8%	-3.5%	-6.9%	-2.2%	7.3%
COc1ccc2ccccc2c1/C=N/NC(=O)c1ccc(C)nc1	1.0%	-0.7%	-5.7%	?	/
Clc1ccc(-c2cc3nc(NCc4cccc(Cl)c4)ccn3n2)cc1	?	/	/	25.9µM*	/
N=c1oc2ccc3ccccc3c2cc1-c1nc(-c2ccccc2)cs1	?	-3.3%	-0.6%	?	5.4%
CCc1nc2c(OCc3ccccc3)cccn2c1N(Cc1ccccc1)C(C)=O	18.4µM*	/	/	?	/
CCCCOc1ccc(C(=O)NCCc2csc3nc(-c4ccccc4F)nn23)cc1	25.9µM*	15.5%	/	?	0.6%
C=C1CCN([C@@H](Cc2ccccc2)C(=O)NCCC(C)C)S(=O)(=O)c2ccccc21	-9.8%	/	-18.4%	?	/
Cn1ncc2c(N3CCN(c4ccc(Cl)c(Cl)c4)CC3)ncnc21	10.3µM*	11.9%	-1.0%	7.31µM*	8.2%
CCCCNC(=O)CSc1nc2ccccc2nc1Cc1ccc(C)cc1	-7.0%	-0.3%	/	-12.1%	0.0%
O=C(NCCN1CCN(c2cccc(Cl)c2)CC1)C1COc2ccccc2C1 (stereo not given)	?	26.4%	/	?	6.5%
CC1CCCN(c2ccc(C(=O)NCc3ccccc3)cn2)C1 (stereo not given)	-5.1%	-41.1%	-6.1%	-21.2%	-2.6%
O=C(Nc1cccc(Br)c1)c1cccc(OC(=S)N2CCOCC2)c1	?	12.0%	-8.5%	?	-2.4%
CC(C)c1ccc(NC(=O)CCNC(=O)N2CC(=O)Nc3ccccc32)cc1	-5.7%	-0.7%	5.1%	4.9%	5.3%
Nc1ncccc1OCc1cccc(C(F)(F)F)c1	-18.2%	-1.0%	-3.5%	6.51µM*	11.4%
Cc1cc(C(=O)O)ccc1-c1ccc(/C=C2\NC(=O)N(Cc3ccccc3Cl)C2=O)o1	23.3%	-6.1%	-2.9%	-12.8%	-3.5%
COc1ccc(NC(=O)Cn2ncc3c(C)n(Cc4cccc(Cl)c4)c(C)c3c2=O)cc1	-16.8%	-3.3%	/	-28.3%	2.5%
CC(C)OCCCNC(=O)c1ccc2c(c1)NC(=O)c1ccccc1S2	-28.6%	18.4%	-10.5%	-22.3%	4.9%
Nc1ccc(S(=O)(=O)c2ccc(N3CCOCC3)c(N)c2)cc1	-22.6%	/	/	20.6µM*	/
Fc1ccc(-c2nc3c4ccccc4ccn3c2CC2CCCCC2)cc1	14.6µM*	/	/	20.6µM*	/
CC(C)(C)OC(=O)N1CCC[C@H]1C(=O)O	0.6%	0.1%	14.1%	-3.5%	10.9%
O=C(Nc1ccc2[nH]ccc2c1)c1cccs1	-19.8%	-28.4%	7.08µM*	-0.6%	/
c1cc2c(cc1-c1cnc3n1CCC3)OCCO2	18.4µM*	10.4%	?	?	6.2%
